{"source": "ChEMBL document CHEMBL4303122", "about": "“Identification of potential treatments for COVID-19 through artificial intelligence-enabled phenomic analysis of human cells infected with SARS-CoV-2” (2020)", "note": "Over roughly 1,600 compounds, “Hit score” has its median near 0.13; the highest 2% begin near 0.46. This excerpt belongs to a sample that is enriched for the highest values."}
{"tested_on": "SARS-CoV-2", "test": "Antiviral activity against SARS-CoV-2 (USA-WA1/2020 strain) measured by imaging in HRCE cells at MOI 0.4 after 96 hrs (reported as hit score from 0-1 for on-disease vs off-disease activity: scores >0.6 considered hits)", "assay_type": "functional, Homo sapiens"}
{"molecule": "CC(=O)c1c(C)c2cnc(Nc3ccc(N4CCNCC4)cn3)nc2n(C2CCCC2)c1=O", "note": "[PALBOCICLIB]", "Hit score": 0.007482}
{"molecule": "COc1ccc2c(O[C@@H]3C[C@H]4C(=O)N[C@]5(C(=O)NS(=O)(=O)C6CC6)C[C@H]5/C=C\\CCCCN(C)C(=O)[C@@H]4C3)cc(-c3nc(C(C)C)cs3)nc2c1C", "Hit score": 0.1824}
{"molecule": "CS(=O)(=O)c1ccc(C(=O)Nc2ccc(Cl)c(-c3ccccn3)c2)c(Cl)c1", "note": "[VISMODEGIB]", "Hit score": 0.5244}
{"molecule": "C[C@H](/C=C/[C@H](C)C(C)(C)O)[C@H]1CC[C@H]2/C(=C/C=C3C[C@@H](O)C[C@H](O)C3)CCC[C@]12C", "note": "[PARICALCITOL]", "Hit score": 0.5764}
{"molecule": "CC(C)NC[C@@H](O)COc1cccc2ccccc12", "note": "[DEXPROPRANOLOL]", "Hit score": 0.4686}
{"molecule": "CC(C)Cc1ccc(C(C)C(=O)OCc2ccccn2)cc1", "note": "(stereo not drawn) [IBUPROFEN PICONOL]", "Hit score": 0.1126}
{"molecule": "CC(C)(C)CC(C)(C)c1ccc(OCCOCC[N+](C)(C)Cc2ccccc2)cc1", "note": "[BENZETHONIUM]", "Hit score": 0.03086}
{"molecule": "CC(C)(CO)c1cc2cc(NC(=O)C3(c4ccc5c(c4)OC(F)(F)O5)CC3)c(F)cc2n1C[C@@H](O)CO", "note": "[TEZACAFTOR]", "Hit score": 0.1873}
{"molecule": "CCCC[C@H](NC(=O)[C@@H]1[C@@H]2[C@H](CN1C(=O)[C@@H](NC(=O)NC1(CS(=O)(=O)C(C)(C)C)CCCCC1)C(C)(C)C)C2(C)C)C(=O)C(=O)NC1CC1", "Hit score": 0.1004}
{"molecule": "COc1ccc(CCNCC(O)COc2cccc(C)c2)cc1OC", "note": "(stereo not drawn) [BEVANTOLOL]", "Hit score": 0.3675}
{"molecule": "CN(C)C(=O)Oc1cc(OC(=O)N(C)C)cc(C(O)CNC(C)(C)C)c1", "note": "(centres undefined) [BAMBUTEROL]", "Hit score": 0.1323}
{"molecule": "Cc1ccc(Cl)c(OCC(O)CNC(C)(C)C)c1", "note": "(centres undefined) [BUPRANOLOL]", "Hit score": 0.4669}
{"molecule": "Cc1cc(S(=O)(=O)[O-])c2c(C)ccc(C(C)C)cc1-2.[Na+]", "note": "[SODIUM GUALENATE]", "Hit score": 0.2044}
{"molecule": "N#Cc1cc2c(cc1[N+](=O)[O-])=NC(=O)C(=O)N=2", "Hit score": 0.1284}
{"molecule": "CO/N=C(\\C(=O)N[C@@H]1C(=O)N2C(C(=O)O)=C(CSc3nnnn3C)CS[C@H]12)c1csc(N)n1", "note": "[CEFMENOXIME]", "Hit score": 0.1641}
{"molecule": "CCCCc1cc2ccccc2c(OCCN(C)C)n1", "note": "[DIMETHISOQUIN]", "Hit score": 0.1395}
{"molecule": "OC[C@H]1OC(O)[C@H](O)[C@@H](O)[C@@H]1O", "note": "(stereo partly drawn) [DEXTROSE]", "Hit score": 0.07162}
{"molecule": "CCCCCCC(=O)O[C@H]1CC[C@H]2[C@@H]3CCC4=CC(=O)CC[C@]4(C)[C@H]3CC[C@]12C", "note": "[TESTOSTERONE ENANTHATE]", "Hit score": 0.1237}
{"molecule": "CCc1cc(/C(C)=N/OCc2ccc(C3CCCCC3)c(C(F)(F)F)c2)ccc1CN1CC(C(=O)O)C1", "note": "[SIPONIMOD]", "Hit score": -0.1293}
{"molecule": "N#Cc1ccnc(N2C(=O)CC[C@H]2C(=O)N(c2cncc(F)c2)[C@H](C(=O)NC2CC(F)(F)C2)c2ccccc2Cl)c1", "note": "[IVOSIDENIB]", "Hit score": 0.2722}
{"molecule": "CCC(=O)NC[C@@H]1C[C@H]1c1cccc2c1CCO2", "note": "[TASIMELTEON]", "Hit score": 0.1536}
{"molecule": "COc1cc2nccc(Oc3ccc(NC(=O)Nc4cc(C)on4)c(Cl)c3)c2cc1OC", "note": "[TIVOZANIB]", "Hit score": 0.1611}
{"molecule": "CC(C)(C)NCC(O)COc1cccc2c1CCC(=O)N2", "note": "(centres undefined) [CARTEOLOL]", "Hit score": 0.1646}
{"molecule": "CCOc1nc2cccc(C(=O)O)c2n1Cc1ccc(-c2ccccc2-c2noc(=O)[nH]2)cc1", "note": "[AZILSARTAN]", "Hit score": 0.1513}
{"molecule": "NCCCC[C@H](N)C(=O)O.N[C@@H](CSCC(=O)O)C(=O)O.O", "Hit score": 0.1749}
{"molecule": "CCC(C)(C)C(=O)O[C@H]1C[C@@H](C)C=C2C=C[C@H](C)[C@H](CC[C@@H]3C[C@@H](O)CC(=O)O3)[C@H]21", "note": "[SIMVASTATIN]", "Hit score": 0.1206}
{"molecule": "O=C(Nc1c(Cl)cncc1Cl)c1ccc(OC(F)F)c(OCC2CC2)c1", "note": "[ROFLUMILAST]", "Hit score": 0.1334}
{"molecule": "CC(C)NCC(O)COc1ccc(COCCOC(C)C)cc1", "note": "(centres undefined) [BISOPROLOL]", "Hit score": 0.1972}
{"molecule": "C[C@H](Nc1ncnc2nc[nH]c12)c1cc2cccc(Cl)c2c(=O)n1-c1ccccc1", "note": "[DUVELISIB]", "Hit score": 0.6035}
{"molecule": "CC1(C)O[C@@H]2[C@@H](CO[C@@]3(COS(N)(=O)=O)OC(C)(C)O[C@@H]23)O1", "note": "[TOPIRAMATE]", "Hit score": 0.1748}
{"molecule": "CC(=O)[C@@]1(O)CC[C@H]2[C@@H]3C[C@H](C)C4=CC(=O)CC[C@]4(C)[C@H]3CC[C@@]21C", "Hit score": 0.2069}
{"molecule": "CCn1c(=O)c2c(nc(/C=C/c3ccc(OC)c(OC)c3)n2C)n(CC)c1=O", "note": "[ISTRADEFYLLINE]", "Hit score": 0.1372}
{"molecule": "OC(CCN1CCCCC1)(c1ccccc1)c1ccccc1", "note": "[PRIDINOL]", "Hit score": 0.1349}
{"molecule": "O=C(Nc1ccc(Cl)cc1)Nc1ccc(Cl)c(Cl)c1", "note": "[TRICLOCARBAN]", "Hit score": 0.4616}
{"molecule": "CC(C)NCC(O)COc1cccc2ccccc12", "note": "(stereo not drawn) [PROPRANOLOL]", "Hit score": 0.3664}
{"molecule": "CC1(C)C(/C=C/C=C/C=C/C=C2\\N(CCCCS(=O)(=O)[O-])c3ccc4ccccc4c3C2(C)C)=[N+](CCCCS(=O)(=O)[O-])c2ccc3ccccc3c21.[Na+]", "note": "[INDOCYANINE GREEN]", "Hit score": 0.2338}
{"molecule": "CC1(C)S[C@@H]2[C@H](NC(=O)[C@H](N)c3ccc(O)cc3)C(=O)N2[C@H]1C(=O)[O-].[Na+]", "note": "[AMOXICILLIN SODIUM]", "Hit score": 0.05468}
{"molecule": "O=C(CNc1cccc(Cl)c1)NC1CCCN(c2ncnc3[nH]ccc23)C1", "note": "(centres undefined)", "Hit score": 0.1071}
{"molecule": "COc1cc(C)c2c(Oc3cccc(C(F)(F)F)c3)c(OC)cc(NC(C)CCCN)c2n1.O=C(O)CCC(=O)O", "note": "(centres undefined) [TAFENOQUINE SUCCINATE]", "Hit score": 0.101}
{"molecule": "O=C(Nc1cc(Cl)cc(Cl)c1O)c1c(O)c(Cl)cc(Cl)c1Cl", "note": "[OXYCLOZANIDE]", "Hit score": 0.1882}
{"molecule": "OC(CCN1CCCCC1)(c1ccccc1)C1CCCCC1", "note": "(centres undefined) [TRIHEXYPHENIDYL]", "Hit score": 0.4673}
{"molecule": "CCCCCCOC(=O)CCC(=O)CN", "note": "[HEXAMINOLEVULINATE]", "Hit score": 0.1128}
{"molecule": "CN[C@@H](C)[C@H](O)c1ccccc1.Cl", "note": "[EPHEDRINE HYDROCHLORIDE]", "Hit score": 0.3718}
{"molecule": "N=C(N)c1ccc(/C=C/c2ccc(C(=N)N)cc2O)cc1", "note": "[HYDROXYSTILBAMIDINE]", "Hit score": 0.4886}
{"molecule": "C=CCNc1nc(NCC=C)nc(N2CCN(C(c3ccc(F)cc3)c3ccc(F)cc3)CC2)n1", "note": "[ALMITRINE]", "Hit score": 0.7206}
{"molecule": "C[C@@H]1C[C@H]2[C@@H]3CCC4=CC(=O)C=C[C@]4(C)[C@@]3(F)[C@@H](O)C[C@]2(C)[C@@]1(O)C(=O)COP(=O)([O-])[O-].[Na+].[Na+]", "note": "[DEXAMETHASONE SODIUM PHOSPHATE]", "Hit score": 0.2627}
{"molecule": "C=CCc1ccccc1OCC(O)CNC(C)C", "note": "(stereo not drawn) [ALPRENOLOL]", "Hit score": 0.3773}
{"molecule": "Cn1cnc2c(F)c(Nc3ccc(Br)cc3F)c(C(=O)NOCCO)cc21", "note": "[BINIMETINIB]", "Hit score": 0.0233}
{"molecule": "O=C(O[C@H]1C[C@H]2CC[C@@H](C1)[N+]21CCCC1)C(O)(c1ccccc1)c1ccccc1", "note": "[TROSPIUM]", "Hit score": 0.08693}
{"molecule": "O=C(O)CCC/C=C\\CC1C(O)CC(O)C1/C=C/C(O)COc1cccc(Cl)c1", "note": "(centres undefined) [CLOPROSTENOL]", "Hit score": -0.03107}
{"molecule": "C#Cc1cccc(Nc2ncnc3cc4c(cc23)OCCOCCOCCO4)c1", "note": "[ICOTINIB]", "Hit score": 0.1043}
{"molecule": "Oc1c(Cl)cc(Cl)c(Cl)c1Cc1c(O)c(Cl)cc(Cl)c1Cl", "note": "[HEXACHLOROPHENE]", "Hit score": 0.5286}
{"molecule": "CO[C@@]1(NC(=O)C2SC(=C(C(N)=O)C(=O)O)S2)C(=O)N2C(C(=O)O)=C(CSc3nnnn3C)CS[C@@H]21", "note": "(some centres undefined) [CEFOTETAN]", "Hit score": "0.1396"}
{"molecule": "C=C1/C(=C\\C=C2/CCC[C@]3(C)[C@@H]([C@H](C)/C=C/[C@@H](O)C4CC4)CC[C@@H]23)C[C@@H](O)C[C@@H]1O", "note": "[CALCIPOTRIENE]", "Hit score": 0.6212}
{"molecule": "CCCC(CCC)C(=O)O.CCCC(CCC)C(=O)[O-].[Na+]", "note": "[DIVALPROEX SODIUM]", "Hit score": 0.2277}
{"molecule": "C[N+]1(CC2CC2)[C@@H]2C[C@@H](OC(=O)[C@H](CO)c3ccccc3)C[C@H]1[C@@H]1O[C@@H]12", "note": "(some centres undefined) [CIMETROPIUM]", "Hit score": 0.08586}
{"molecule": "CC(C)OC(=O)[C@H](C)N[P@](=O)(OC[C@H]1O[C@@H](n2ccc(=O)[nH]c2=O)[C@](C)(F)[C@@H]1O)Oc1ccccc1", "note": "[SOFOSBUVIR]", "Hit score": 0.2045}
{"molecule": "CN(C)C(=O)c1cc2cnc(Nc3ccc(N4CCNCC4)cn3)nc2n1C1CCCC1", "note": "[RIBOCICLIB]", "Hit score": 0.1227}
{"molecule": "OCC(O)COc1cccc2ccccc12", "note": "(centres undefined)", "Hit score": 0.1908}
{"molecule": "CO[C@@]1(NC(=O)CSC[C@@H](N)C(=O)O)C(=O)N2C(C(=O)O)=C(CSc3nnnn3C)CS[C@@H]21", "note": "[CEFMINOX]", "Hit score": 0.1316}
{"molecule": "CCCCCCCC/C=C/CCCCCCCC(=O)OC[C@H]1O[C@@H](n2ccc(N)nc2=O)C(F)(F)[C@@H]1O", "note": "[GEMCITABINE ELAIDATE]", "Hit score": 0.08488}
{"molecule": "CCC(C)(Oc1ccc(C2(c3ccc(OC(C)(CC)C(=O)O)cc3)CCCCC2)cc1)C(=O)O", "note": "(centres undefined) [CLINOFIBRATE]", "Hit score": 0.1194}
{"molecule": "CC1(C)S[C@@H]2[C@H](NC(=O)Cc3ccccc3)C(=O)N2[C@H]1C(=O)O", "note": "[PENICILLIN G]", "Hit score": 0.164}
{"molecule": "O=[N+]([O-])/N=C1\\NCCN1Cc1ccc(Cl)nc1", "note": "[IMIDACLOPRID]", "Hit score": 0.158}
{"molecule": "Cc1ccc(C(=O)Nc2ccc(CN3CCN(C)CC3)c(C(F)(F)F)c2)cc1C#Cc1cnc2cccnn12", "note": "[PONATINIB]", "Hit score": 0.5086}
{"molecule": "OCCOCCN1CCN(C(c2ccccc2)c2ccc(Cl)cc2)CC1", "note": "(centres undefined) [HYDROXYZINE]", "Hit score": 0.00308}
{"molecule": "C[C@H]1[C@H](OC(=O)CCC(=O)O)O[C@@H]2O[C@@]3(C)CC[C@H]4[C@H](C)CC[C@@H]1[C@@]24OO3", "note": "[ARTESUNATE]", "Hit score": 0.2142}
{"molecule": "CO[C@H]1C(=O)[C@]2(C)[C@@H](OC)C[C@H]3OC[C@@]3(OC(C)=O)[C@H]2[C@H](OC(=O)c2ccccc2)[C@]2(O)C[C@H](OC(=O)[C@H](O)[C@@H](NC(=O)OC(C)(C)C)c3ccccc3)C(C)=C1C2(C)C", "note": "[CABAZITAXEL]", "Hit score": -0.8282}
{"molecule": "C=C1c2c(Cl)ccc(O)c2C(=O)C2=C(O)[C@]3(O)C(=O)C(C(N)=O)=C(O)[C@@H](N(C)C)[C@@H]3[C@@H](O)[C@H]12.O=C(O)c1cc(S(=O)(=O)O)ccc1O", "note": "[MECLOCYCLINE SULFOSALICYLATE]", "Hit score": 0.1338}
